# Measurements taken from PubChem BioAssay AID1347383 (Zoeller Lab, School of Medicine, Boston University, 2020).
# Active and inactive are the calls of the source.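 Rule for the calls: active = cell survival after UV exposure 2 SD above solvent-only control wells at 10 µM, confirmed on one or two repeats; inactive = the rest.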
# Assay: protection of CHO cells from pyrene-fatty acid UV killing, primary screen, phospholipid biosynthesis inhibitor project, ZR-82 cells, Analyticon library, screen 2 (AID 1347383);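 note: survival reflects blocked phospholipid synthesis cutting uptake of the phototoxic fatty acid; compound and fatty acid exposure 3 h then viability read next day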
# Conditions: ZR-82 CHO cells, CellTiter Blue, at 10 µM, peroxisome-deficient CHO-K1 variant, with DGAT-1, DGAT-2 and ACAT inhibitors
row,SMILES,outcome
1,CS/C=C/C(=O)O[C@@H]1CCC2=CC(=O)C(=C(C)C)C[C@]2(C)[C@H]1C,inactive
2,CC[C@H]1C(=O)CC2C3CCC4C[C@@H](O)[C@]5(O)C[C@]4(CO5)C3CC[C@@]21C (stereo not given in full),inactive
3,O=c1c(O)c(-c2ccc(O)cc2O)oc2cc(O)cc(O)c12,inactive
4,CC(C)(O)c1ccc2c(c1)CCC1C(C)(C(=O)O)CCCC21C (stereo not given),inactive
5,CC(C)(O)/C=C/C1=CC(O)C(C)(O)CC1O (stereo not given),inactive
6,CC12CCC3C1C(c1c(cc(O)c(C(=O)c4ccccc4)c1O)O2)C3(C)C (stereo not given),inactive
7,C/C=C(/C)C(=O)O[C@H]1CC(C)=C[C@@H](O)[C@]2(C)[C@@H]1[C@](O)(C(C)C)C[C@H]2OC(=O)/C(C)=C\C,inactive
8,COc1cc(CC(C)C(C)Cc2ccc(O)c(OC)c2)ccc1O (stereo not given),inactive
9,CC1=CC2=C(C(=O)OC2O)C(O)C2CC(C)(C)CC12 (stereo not given),inactive
10,CC1(C)O[C@]23C[C@H]1C[C@H](OC(=O)c1ccoc1)[C@]2(C)[C@@H](OC(=O)c1ccoc1)CCC3(C)O (stereo not given in full),inactive
11,CC/C=C\CC1C(=O)C=CC1(CCCCC1CCC(=O)O1)OC(C)=O (stereo not given),inactive
12,Oc1cc(O)cc(CCCCCCCCCCc2cc(O)cc(O)c2)c1,inactive
13,C=C1CCC2[C@@](C)(CO)CCC[C@]2(C)[C@H]1CC/C(C)=C/CO (stereo not given in full),inactive
14,CC(C)=CCCC1(C)C(CC=C(C)C)CC2(CC=C(C)C)C(=O)C(=C(O)c3ccccc3)C(=O)C1(C)C2=O (stereo not given),inactive
15,C=C1CCC2C(OC(=O)C2(O)COC(C)=O)C2C(=C)C(O)CC12 (stereo not given),inactive
16,COc1c(OC)c(OC)c2c(c1OC)c(=O)c1ccccc1n2C,inactive
17,CCC(C)CC(C)/C=C/CCC(O)C(Cc1ccc(O)cc1)NC (stereo not given),inactive
18,CC(C)c1ccc2c(c1)C(=O)CC1C(C)(C(=O)O)CCCC21C (stereo not given),inactive
19,C=C1C(=O)O[C@@H]2C3=C(C)CCC[C@]3(C)CC[C@@]12O,inactive
20,Cc1c(O)cc2c(c1O)C(=O)[C@@H](O)[C@H](c1ccc(O)c(O)c1)O2,inactive

row,SMILES,outcome
1,COc1cc(C(O)C(C)O)ccc1OC(C)Cc1cc(OC)c(OC)c(OC)c1 (stereo not given),inactive
2,COc1cc(O)c(C(=O)c2c(C)cc(O)cc2OC)c(O)c1,inactive
3,C=C(Oc1cccc(C(=O)O)c1)C(=O)O,inactive
4,COc1ccc(C(O)C(C)OC2OC(CO)C(O)C(O)C2O)cc1 (stereo not given),inactive
5,COc1cc(/C=C/CO)ccc1OC/C=C(\C)CCC=C(C)C,inactive
6,COc1cc2c(cc1O)C(=O)CC1C(C)(C)C(=O)CCC21C (stereo not given),inactive
7,CC(Cc1ccc(O)c(O)c1)C(C)Cc1ccc(O)c(O)c1 (stereo not given),inactive
8,O=c1c(O)c(-c2ccccc2)oc2cc(O)cc(O)c12,inactive
9,O=C(/C=C/c1ccc(O)c(O)c1)N[C@@H](Cc1ccc(O)c(O)c1)C(=O)O,inactive
10,CCCCCCC1OC23OC1CCC2CCC(O)C3O (stereo not given),inactive
11,CC1=CC(=O)C2C(C)(C)CC(O)CC2(C)C1CO (stereo not given),inactive
12,C=C1C2=C(C(=O)N1OC)[C@H](O)[C@](C)(O)[C@H](CCCCC)O2,inactive
13,O=C(O)/C=C/c1ccc(O[C@@H]2O[C@H](CO)[C@@H](O)[C@H](O)[C@H]2O)cc1,inactive
14,COC1=CC(=O)CC(C)C12Oc1cc(OC)cc(O)c1C2=O (stereo not given),inactive
15,O=C(OCc1ccccc1)c1ccccc1,inactive
16,O=C(CCCCc1ccc(O)cc1)CCc1ccc(O)cc1,inactive
17,COc1c2ccoc2c(OC)c2oc(=O)ccc12,inactive
18,Cc1cc(O)c2c(c1)C(=O)c1cccc(O)c1C2=O,inactive
19,COc1cc(O)cc(O)c1C(=O)/C=C/c1ccc(O)cc1,inactive
20,COc1c(C)c2c(c(O)c1C/C=C(\C)CC/C=C(\C)CCC(=O)O)C(=O)OC2,inactive
